Consider 38 compounds from PubChem BioAssay (EPA / NIEHS).

Active and inactive are the calls of the source. How the source made its calls: active means hit-call score of the fitted dose curve at least 0.9, where 1 is the maximum; inactive means score below 0.9.

Read-out in the assay: Collagen III, COL3A1 (gene 1281)
Put plainly: BSK_MyoF_CollagenIII: BioMAP Diversity Plus: MyoF Assay for Collagen III Biomarker Activity (AID 2284239). The settings on record: primary human lung fibroblasts. Here is the method:
BSK_MyoF is a cell-based, multiplexed-readout assay that uses lung fibroblasts, […], with measurements taken at 24 hours after chemical dosing in a microplate: 96-well plate.BSK_MyoF_CollagenIII is an assay component measured in the BSK_MyoF assay. It measures Collagen III antibody related to regulation of gene expression using ELISA technology.Data from the assay component BSK_MyoF_CollagenIII was analyzed at the endpoint, BSK_MyoF_CollagenIII, in the positive analysis fitting direction relative to DMSO as the negative control and baseline of activity. Using a type of binding reporter, gain or loss-of-signal activity can be used to understand protein changes. To generalize the intended target to other relatable targets, this assay endpoint is annotated to the 'cell adhesion molecules' intended target family, where the subfamily is 'collagen'.
The levels of cell surface (or secreted, indicated by the prefix "s") biomarker endpoints were measured by ELISA. Overt cytotoxicity to cells in confluent adherent cultures (all systems other than the BT system) was assessed by measuring total protein levels using sulforhodamine B (SRB) staining in parallel cultures at the time of biomarker measurements, indicated as SRB endpoints. For proliferation assays for adherent cell types, individual cell types are cultured at sub-confluence and relative cell numbers quantified by SRB staining at time points optimized for each system (48 h: 3C and CASM3C systems; 72 h: BT and HDF3CGF systems; 96 h: SAg system). SRB was performed by staining cells with 0.1% SRB after fixation with 10% TCA and reading wells at 560 nm.Viability and proliferation of PBMC (T cells) was quantified by Alamar Blue reduction for the SAg and BT systems. For PBMC viability (referred to as PBMC Cytotoxicity within the assay endpoint names), cells were plated (75,000/well in a 96-well plate) and then chemical samples added for 1 h before addition of activators, SEB and TSST-1 (20 ng/mL final concentration each). Cells were incubated for 90 h. Then, Alamar Blue (20 uL/well) (Invitrogen, Cat DAL1100) was added for 6 h, and the plates were read with a fluorescence microplate reader at 546/580 nm (excitation/emission). For PBMC proliferation, cells were plated and activated as above but incubated for only 16 h prior to addition of Alamar Blue. Plates were read after 6 h.
In the case of `CNC[C@H](O)c1cccc(O)c1`, the AC50 was 0.016 µM (active). On to `O=C=NC1CCC(CC2CCC(N=C=O)CC2)CC1` (stereo not drawn), for which the outcome was inactive. On the same count and under the same terms, to `O=P(c1ccccc1)(c1ccccc1)c1ccccc1` belongs “inactive”.

Take `c1ccc2c(c1)c1cccc3ccc4cccc2c4c31`: the result was inactive.

In the case of `O=C(O)c1cn(C2CC2)c2cc(N3CCNCC3)c(F)cc2c1=O`, the outcome was inactive. Still for that read-out and setting: under `C=C[Si](OCC)(OCC)OCC` stands “inactive”.

Turning to `O=[N+]([O-])c1cc(C(F)(F)F)ccc1Cl`, the result was inactive. In the case of `CCn1c2ccccc2c2cc(N)ccc21`, the result was inactive.

As to `Nc1cc([N+](=O)[O-])ccc1Cl`, the outcome was inactive.

On to `CCCCC/C=C/C=C/C=O`, for which the AC50 is 32.2 µM (active). Take `CN(CCOc1ccc(CC2SC(=O)NC2=O)cc1)c1ccccn1` (stereo not drawn): the outcome was inactive.

Take `CCCCCCCCC=O`: the outcome was inactive. As for `C#C[C@]1(O)CC[C@H]2[C@@H]3CCC4=Cc5oncc5C[C@]4(C)[C@H]3CC[C@@]21C`, the AC50 was 28.1 µM (active). `CC(=O)/C=C/C1=C(C)CCCC1(C)C`: the outcome was inactive.

As to `C=C(C)C(=O)O[C@H]1C[C@@H]2CC[C@@]1(C)C2(C)C`, the AC50 was 31.9 µM (active). Same read-out and setting: under `O=C1OC2(c3cc(Br)c(O)c(Br)c3Oc3c2cc(Br)c(O)c3Br)c2c(Cl)c(Cl)c(Cl)c(Cl)c21` stands 4.52 µM (active).

On to `N#Cc1ccc(CC(=NNC(=O)Nc2ccc(OC(F)(F)F)cc2)c2cccc(C(F)(F)F)c2)cc1`, for which the result was inactive. Same read-out and setting: under `CCCCC(CC)COCCC#N` (stereo not drawn) stands “inactive”; under `CC(C)Oc1ccccc1O`, “inactive”; under `c1ccc2sc(SN(C3CCCCC3)C3CCCCC3)nc2c1`, “inactive”. On the same count and under the same terms, to `CC(=O)O[C@]1(C(C)=O)CC[C@H]2[C@@H]3C[C@H](C)C4=CC(=O)CC[C@]4(C)[C@H]3CC[C@@]21C` belongs “inactive”; to `CCCCC(CC)COC(=O)/C=C\C(=O)OCC(CC)CCCC` (stereo not drawn), “inactive”. In the case of `O=C(O)C[C@H](O)C[C@H](O)/C=C/c1c(C2CC2)nc2ccccc2c1-c1ccc(F)cc1`, the AC50 was 2.16 µM (active).

For the compound `O=C(O)c1cn(-c2ccc(F)cc2)c2cc(N3CCNCC3)c(F)cc2c1=O`, the result was inactive. With `CC1CCC(C(C)CS)CC1S` (stereo not drawn), the AC50 was 9.71 µM (active). For `Cc1ccc(Nc2ccc(O)c3c2C(=O)c2ccccc2C3=O)cc1`, the result was inactive. For the compound `CC(=O)Nc1ccccc1O`, the concentration at half-maximal activity (AC50) was 0.016 µM (active).

With `CC(C)(COC(=O)c1ccccc1)COC(=O)c1ccccc1`, the outcome was inactive. As for `Cc1ccc2n[nH]nc2c1`, the result was inactive. The same measure, in the same setting: under `CC(C)c1ccc(C(C)C)cc1` stands “inactive”; under `CCCCCCCCCC=O`, “inactive”; under `CCc1c(C)cc(N)c(CC)c1N`, “inactive”. Still for that read-out and setting: to `BrC1CCC(Br)C(Br)CCC(Br)C(Br)CCC1Br` (stereo not drawn) belongs “inactive”; to `COC(=O)c1ccc(C)cc1`, “inactive”; to `CCCCCCCCCCCCCCCCCC(=O)OCC(CC)CCCC` (stereo not drawn), “inactive”. Turning to `CC1COc2ccccc2N1C(=O)C(Cl)Cl` (stereo not drawn), the AC50 is 29.6 µM (active). The same measure, in the same setting: to `O=C1CCCCCCCCCCCCCCO1` belongs 20 µM (active); to `Cc1ccc(O)c(C(C)(C)C)c1`, 30.3 µM (active).
